Source: PubChem (National Center for Advancing Translational Sciences (NCATS))
BLM inh = qHTS Assay for Inhibitors of Bloom's syndrome helicase (BLM) | recombinant BLM DNA unwinding, fluorescence dequenching | Potency, µM (highest dose often 56.1 µM), inactives show top-dose activity change, negative = inhibition, usual class: inhibitors | 350,000 compounds, 0.2% hits | AID 2528, 2010;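 also: plate controls were vehicle for no effect and no enzyme for full effect; nearly all actives have a fitted effect of over 35% in size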
KDM4E inh = qHTS Assay for Inhibitors of Human Jumonji Domain Containing 2E (JMJD2E) | JMJD2E catalytic domain, FDH-coupled NADH fluorescence (FDH is formaldehyde dehydrogenase) | AID 2147, 2009 | 230,000 compounds, 1.6% hits | Potency, µM (top dose mostly 57.1 µM), inactives show at the top dose activity change, negative = inhibition, hits mostly inhibitors | Lysine-specific demethylase 4E (Homo sapiens), B2RXH2; active = well fitted inhibition curve with a large enough effect, not every such curve was filed as active; inconclusive = small, poorly fitted or top-dose-only effect, or another doubt; inactive = no such curve, though single readings can be large or run the other way;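 also: 0% = wells with enzyme and -100% = buffer wells without enzyme; nearly all actives have a fitted effect of over 50% in size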
RECQ1 helicase = qHTS Assay for Inhibitors of RecQ-Like Dna Helicase 1 (RECQ1) | ATP-dependent DNA helicase Q1 (Homo sapiens), P46063 | RECQ1 DNA unwinding, red fluorescence kinetic read | Potency, µM (titrated, usually from 57.3 µM), inactives show at the highest dose activity, negative = inhibition, actives largely listed as inhibitors | 240,000 compounds, 0.54% hits | AID 2549, 2010;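 also: plate controls were vehicle for no effect and no enzyme for full effect; nearly all actives have a fitted effect of over 30% in size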
Target sequence (P46063 whole entry, looked up): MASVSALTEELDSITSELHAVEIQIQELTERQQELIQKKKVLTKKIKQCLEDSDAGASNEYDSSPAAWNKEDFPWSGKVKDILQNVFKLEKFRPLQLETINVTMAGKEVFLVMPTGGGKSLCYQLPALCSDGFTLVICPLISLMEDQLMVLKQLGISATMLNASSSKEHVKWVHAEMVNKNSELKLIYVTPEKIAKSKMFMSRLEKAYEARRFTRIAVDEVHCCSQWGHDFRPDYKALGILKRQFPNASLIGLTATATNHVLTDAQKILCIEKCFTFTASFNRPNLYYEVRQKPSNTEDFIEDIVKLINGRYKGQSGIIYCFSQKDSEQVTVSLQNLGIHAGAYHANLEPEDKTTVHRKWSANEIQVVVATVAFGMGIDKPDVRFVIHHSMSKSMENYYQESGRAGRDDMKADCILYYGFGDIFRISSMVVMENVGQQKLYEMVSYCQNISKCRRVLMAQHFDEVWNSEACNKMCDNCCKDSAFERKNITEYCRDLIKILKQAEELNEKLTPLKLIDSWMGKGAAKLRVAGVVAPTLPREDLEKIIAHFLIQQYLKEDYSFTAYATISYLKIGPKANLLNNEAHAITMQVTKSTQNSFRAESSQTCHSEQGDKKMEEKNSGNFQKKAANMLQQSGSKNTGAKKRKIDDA
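50 nM RECQ1T1 preincubated 15 min with compound in Tris pH 8.0 buffer with MgCl2, DTT, Tween-20 and 2.5 ug/ml poly(dI-dC); started with 200 nM TAMRA/BHQ-2 forked duplex and 2 mM ATP. Unwinding read as fluorescence (525/598 nm), two reads 2 h apart.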
APE1 inh = qHTS Assay for Inhibitors of the Human Apurinic/apyrimidinic Endonuclease 1 (APE1); Potency, µM (top dose mostly 65.8 µM), inactives show top-dose activity change, negative = inhibition, actives largely listed as inhibitors; recombinant APE1, TAMRA/BHQ-2 abasic DNA cleavage fluorescence; DNA repair nuclease/redox regulator APEX1 (Homo sapiens), P27695; 350,000 compounds, 0.35% hits; AID 2517, 2012;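 also: plate controls were vehicle for no effect and reference inhibitor for full effect; nearly all actives have a fitted effect of over 55% in size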
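Enzyme (0.75 nM final) and test compound are incubated 15 min at room temperature before adding 50 nM quenched THF abasic-site duplex. Cleavage dequenches TAMRA, followed at 525/598 nm over three reads one minute apart.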
L3MBTL1 inh = qHTS Assay for the Inhibitors of L3MBTL1. Lethal(3)malignant brain tumor-like protein 1 (Homo sapiens), Q9Y468. AlphaScreen L3MBTL1–H3K9me1 peptide binding. Potency, µM (series often up to 57.1 µM), without a hit: at the highest dose activity, negative = inhibition, usual class: inhibitors. 230,000 compounds, 0.66% hits. AID 485360, 2010; also: nearly all actives have a fitted effect of over 60% in size
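L3MBTL1 50 nM + b-AHA-H3(1-15)K9me1 75 nM, 30 min RT; compound added, 30 min RT; streptavidin donor/Ni-chelate acceptor beads 10 ug/mL each final, 30 min RT dark; AlphaScreen read.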
RGS12 GoLoco inh = qHTS Assay for Inhibitors of RGS12 GoLoco Motif Activity (Red Fluorophore). Guanine nucleotide-binding protein G(i) subunit alpha-1 (Homo sapiens), P63096. Gai1:RGS12 GoLoco peptide FP, rhodamine, 10 min. Potency, µM (doses to about 61.6 µM), for inactives: at the top dose activity, negative = inhibition, usual class: inhibitors. 230,000 compounds, 0.44% hits; active = well fitted inhibition curve with a large enough effect, not every such curve was filed as active; inactive = no such curve, though single readings can be large or run the other way; also: nearly all actives have a fitted effect of over 30% in size
* marks the source's active call; other numbers are inactive results; i = inactive; ? = inconclusive; / = no result given; ! = not active in a repeat; [ ] = dose if it differs, or a comment. Many of the other results were omitted from the sample, so hits are more common in it than they were. Unless noted, calls follow the shape of the dose curve; as a rule, active = well fitted curve in the direction sought with a large enough effect; inconclusive = small, poorly fitted or top-dose-only effect, or another doubt; inactive = no such curve, though single readings can be large; an effect the other way counts as inactive or inconclusive. Unless noted, % is scaled to controls: 0 for no effect and ±100 for the full control effect; potency is read from the fitted curve at half-maximal effect.

SMILES	BLM inh	KDM4E inh	RECQ1 helicase	APE1 inh	L3MBTL1 inh	RGS12 GoLoco inh
COc1ccccc1Nc1n[nH]c(=S)s1	0.0%	20µM*	?	14.4%	-10.9%	-4.0%
CN=c1scc(-c2ccccc2F)n1/N=C/c1ccc(O)c(O)c1O	?	10µM*	7.94µM*	10µM*	3.55µM*	41.9%
O=C(NC(=S)Nc1cnc2ccccc2c1)c1ccccc1	-12.2%	?	8.6%	2.6%	-9.7%	14.6%
COc1ccc(-c2nc3c(c4c2C[C@H](c2ccccc2)OC4)CN(C(=O)NCCc2c[nH]c4ccccc24)CC3)c(C)c1	-3.9%[12.4 µM]	2.8%[11.4 µM]	-7.2%[11.5 µM]	0.4%[12.4 µM]	/	-1.2%[14.2 µM]
Oc1cc2c(cc1O)C1c3ccc(O)c(O)c3OCC1(O)C2 (stereo not drawn)	-25.0%	0.708µM*	?	14.1µM*!	?	7.94µM*
COCCn1c(=O)c(-c2ccc(Cl)cc2)nc2cnc(OC)nc21	1.4%	/	-10.5%	18.2%	/	7.3%
O=C1CCNc2c(Cl)cccc21	63.8%	-2.0%	-16.1%	?	10.7%	4.47µM*
C=C(CCC12O[C@H](C(=O)O)[C@@](O)(C(=O)O)[C@](C(=O)O)(O1)[C@H](OC(=O)/C=C/[C@@H](C)C[C@@H](C)CC)[C@H]2O)[C@@H](OC(C)=O)[C@H](C)Cc1ccccc1	22.4µM*	/	i	-6.2%	/	-1.5%
COc1cc(C(Nc2ccc3c(c2)OCO3)C(=O)NC2CCCCC2)cc(OC)c1OC (stereo not drawn)	-11.1%	28.2µM*	2.4%	0.8%	-10.0%[11.4 µM]	0.4%
CCc1ccc(N2C(=O)N(CC(=O)C(C)(C)C)c3ccccc3S2(=O)=O)cc1	-5.1%	/	/	/	/	/
COc1cccc(C(C(=O)NCc2ccccc2)N(C(=O)Cn2nnc3ccccc32)c2cccc(C(C)=O)c2)c1 (stereo not drawn)	1.7%	/	/	/	/	/
Cc1cc(C)n(CCC(=O)N/N=C/c2c(O)ccc3ccccc23)n1	-7.8%	0.199µM*	-0.6%	3.2%	/	0.6%
COC(=O)CCNC(=O)N1CCN(c2nnc(C)c3c(C)n(-c4ccc(Cl)cc4)nc23)CC1	1.8%	/	/	/	/	/
CCCC(=O)NCc1ccc2c(c1)cc(C)n2C	-8.8%	?	-7.8%	3.6%	-2.6%	-0.5%
Cc1cccc(Nc2n[nH]c(=S)s2)c1C	-0.2%	12.6µM*	-5.7%	-1.1%	1.0%	3.4%
COCCn1c(SCC(=O)Nc2cc(Cl)ccc2OC)nc2c([nH]c3ccccc32)c1=O	-1.3%	/	/	/	/	/
Cc1ccc(N2C(=O)CC(Sc3ncn[nH]3)C2=O)cc1C (stereo not drawn)	-1.7%	1.26µM*	-18.4%	-8.5%	-3.1%	39.6%
Cc1ccc2nc(NC(=O)c3cc(=O)c4cc(Cl)ccc4o3)sc2c1	-4.7%	/	/	/	/	/
CC1=NN(c2ccccc2)C(=O)/C1=C\C=C\c1ccccc1	-8.1%	-13.1%	-2.9%	1.1%	-8.5%	4.6%
COc1cccc(/C=N/NC(=O)Cn2ccnc2C)c1	3.8%	-15.7%	-5.1%	-9.2%	-0.9%	6.3%
CCC(=O)NC(c1cccs1)c1cc([N+](=O)[O-])c2cccnc2c1O (stereo not drawn)	-16.3%	?	-3.5%	-2.1%	10µM*	6.1%
Cc1ccc(Cl)cc1NC(=O)CSc1ccc(C(=O)O)cn1	1.4%	/	/	/	/	/
O=C(O)/C=C1\NC(=O)c2ccccc21	-2.0%	5.0%	-7.2%	-3.9%	-0.6%	12.1%
N#C/C(=C\c1ccc(-c2cc(Cl)ccc2Cl)o1)C(=O)Nc1ccccc1C(=O)O	11.2µM*	/	/	/	/	/
CCCCCC1=C2CNC(CC(C)C)(C(=O)OC)C=C2C(C)C1=O (stereo not drawn)	0.4%	?	-11.7%	-7.6%	/	6.0%
SMILES	BLM inh	KDM4E inh	RECQ1 helicase	APE1 inh	L3MBTL1 inh	RGS12 GoLoco inh
Oc1ccccc1N=Nc1ccccc1O	-12.9%	31.6µM*	4.3%	-1.3%	/	8.3%
CC(=O)OCC(NC(=O)C(C)NC(=O)OC(C)(C)C)C1OC(n2cc(F)c(=O)[nH]c2=O)C(OC(C)=O)C1OC(C)=O (stereo not drawn)	1.3%	/	i	-3.3%	/	/
N#CCCN1CCN(C(=S)c2ccc(-c3ccc(Cl)cc3)o2)CC1	-8.8%	12.6µM*	i	-9.0%	/	15.1%
CC(C)CNC(=S)N1CCN(C)CC1	-2.0%	-24.6%	i	13.7%	9.7%	-5.9%
Cc1cc(/C=C2/NC(=O)NC2=O)c(C)n1-c1ccc(N2CCOCC2)cc1	0.1%	?	i	-0.6%	-6.3%	5.6%
O=C1c2ccccc2C(=O)c2c(Nc3ccc4c5c(cccc35)C(=O)c3ccccc3-4)cccc21	/	/	/	/	/	2.1%[14.2 µM]
CCN1CCN(CCCNC(=O)Cn2nc(C)n3c(cc4c(OC)cccc43)c2=O)CC1	-7.7%	/	/	/	/	/
CCOc1ccc(S(=O)(=O)Nc2cc(SCC(=O)O)c(O)c3ccccc23)cc1	?	/	/	8.7%	?	/
CCOC(=O)C(Nc1ccc2ccccc2c1)C(=O)OCC	-25.5%	-2.5%	-0.9%	-0.3%	28.2µM*	-6.6%
CCOC(=O)c1c(NC(=O)C(=O)N/N=C/c2ccccc2O)sc2c1CCCCC2	4.9%	31.6µM*	-2.1%	2.6%	0.1%	11.2%
NC(=O)Cn1c(=O)n(CCCCCC(=O)NCc2ccc(F)cc2)c(=O)c2sccc21	2.6%	/	/	/	/	/
COC(=O)/C(=C/c1c[nH]c2ccccc12)NC(C)=O	-2.3%	20µM*	2.7%	-0.2%	-5.0%	-12.3%
CN(C)c1ccc(C(=S)N2CCN(c3ccc([N+](=O)[O-])cc3)CC2)cc1	2.3%	-5.4%	0.9%	2.4%	-8.2%	20µM*
COC(=O)c1ccccc1NC(=O)CSc1nc(N)cc(N)n1	-1.3%	-1.5%	-15.0%	-0.2%	-0.3%	9.4%
CCOC(=O)C1=C(C)N(c2ccc(C)cc2)C(=O)/C1=C\c1ccc(O)c(OC)c1	-6.8%	2.24µM*	-14.0%	-12.3%	-21.1%	-27.0%
